# Where “and” joins values, the source holds several entries; their conditions need not be identical. Equal entries are not always repeated. The campaign covered roughly 5,500 compounds. About 2,000 (36%) were called active. Inconclusive results (about 18%) are left out. Cut-off read from the data, not from the text of the source: active = normalized growth mostly below about 0.91 (no sharp cut-off); inconclusive = no clear call, values can overlap the other calls; inactive = mostly above about 0.92. The list shows a part of the results.
# Assay: chemical genetic growth profiling, strain panel (AID 1159580);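 note: tested at 20 µM; growth read once vehicle control cultures reached saturation at 30 °C; 1 = growth at the plate median or of vehicle wells; lower values mean less growth of the strain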
# Settings: S. cerevisiae deletion strains, growth OD
smiles,measurement,setting,value
CCOc1cccc(C(=O)c2ccc(O)c(O)c2O)c1,normalized growth,"locus YAL021C, strain ccr4, stronger effect = lower value",0.601 (active)
same,normalized growth,"locus YAL026C, strain drs2, stronger effect = lower value",0.813 (active)
same,normalized growth,"locus YAL030W, strain snc1, stronger effect = lower value",0.928 (active)
same,normalized growth,"locus YBL061C, strain skt5, stronger effect = lower value",0.888 (active)
same,normalized growth,"locus YBR009C, strain hhf1, stronger effect = lower value",0.879 (active)
same,normalized growth,"locus YBR021W, strain FUR4, stronger effect = lower value",0.898 (inactive)
same,normalized growth,"locus YBR023C, strain chs3, stronger effect = lower value",0.806 (active)
same,normalized growth,"locus YBR171W, strain sec66, stronger effect = lower value",0.918 (inactive)
same,normalized growth,"locus YBR229C, strain ROT2, stronger effect = lower value",0.938 (inactive)
same,normalized growth,"locus YBR231C, strain swc5, stronger effect = lower value",0.783 (active)
same,normalized growth,"locus YBR279W, strain paf1, stronger effect = lower value",0.933 (inactive)
same,normalized growth,"locus YCL011C, strain gbp2, stronger effect = lower value",0.941 (inactive)
same,normalized growth,"locus YCL016C, strain dcc1, stronger effect = lower value",0.963 (inactive)
same,normalized growth,"locus YCL029C, strain bik1, stronger effect = lower value",0.776 (active)
same,normalized growth,"locus YCL061C, strain MRC1, stronger effect = lower value",0.933 (inactive)
same,normalized growth,"locus YCL069W, strain vba3, stronger effect = lower value",0.975 (inactive)
same,normalized growth,"locus YCR088W, strain abp1, stronger effect = lower value",0.969 (inactive)
same,normalized growth,"locus YDL005C, strain med2, stronger effect = lower value",0.974 (inactive)
same,normalized growth,"locus YDL035C, strain GPR1, stronger effect = lower value",0.804 (active)
same,normalized growth,"locus YDL040C, strain nat1, stronger effect = lower value",0.963 (inactive)
same,normalized growth,"locus YDL074C, strain BRE1, stronger effect = lower value",0.67 (active)
same,normalized growth,"locus YDL101C, strain DUN1, stronger effect = lower value",0.752 (active)
same,normalized growth,"locus YDL185W, strain tfp1, stronger effect = lower value",0.586 (active)
same,normalized growth,"locus YDL192W, strain arf1, stronger effect = lower value",0.815 (active)
same,normalized growth,"locus YDR001C, strain nth1, stronger effect = lower value",0.955 (inactive)
same,normalized growth,"locus YDR069C, strain doa4, stronger effect = lower value",0.566 (active)
same,normalized growth,"locus YDR101C, strain arx1, stronger effect = lower value",0.889 (active)
same,normalized growth,"locus YDR137W, strain rgp1, stronger effect = lower value",0.643 (active)
same,normalized growth,"locus YDR159W, strain sac3, stronger effect = lower value",0.84 (active)
same,normalized growth,"locus YDR162C, strain NBP2, stronger effect = lower value",0.672 (active)
same,normalized growth,"locus YDR195W, strain ref2",0.99 (inactive)
same,normalized growth,"locus YDR297W, strain sur2, stronger effect = lower value",0.916 (active)
same,normalized growth,"locus YDR318W, strain mcm21, stronger effect = lower value",0.877 (active)
same,normalized growth,"locus YDR334W, strain swr1, stronger effect = lower value",0.886 (active)
same,normalized growth,"locus YDR335W, strain msn5, stronger effect = lower value",0.84 (active)
same,normalized growth,"locus YDR388W, stronger effect = lower value",0.923 (active)
same,normalized growth,"locus YDR392W, strain spt3, stronger effect = lower value",0.807 (inactive)
same,normalized growth,"locus YDR502C, strain sam2, stronger effect = lower value",0.791 (active)
same,normalized growth,"locus YEL003W, strain gim4, stronger effect = lower value",0.839 (active)
same,normalized growth,"locus YEL037C, strain rad23, stronger effect = lower value",0.925 (inactive)
same,normalized growth,"locus YEL061C, strain CIN8 (second series), stronger effect = lower value",0.955 (inactive)
same,normalized growth,"locus YER015W, strain faa2, stronger effect = lower value",0.89 (active)
same,normalized growth,"locus YER016W, strain bim1, stronger effect = lower value",0.953 (inactive)
same,normalized growth,"locus YER110C, stronger effect = lower value",0.979 (inactive)
same,normalized growth,"locus YER111C, strain swi4, stronger effect = lower value",0.815 (active)
same,normalized growth,"locus YER155C, strain BEM2 (second series), stronger effect = lower value",0.847 (active)
same,normalized growth,"locus YER155C, strain BEM2, stronger effect = lower value",0.858 (active)
same,normalized growth,"locus YER167W, strain BCK2, stronger effect = lower value",0.909 (inactive)
same,normalized growth,"locus YFR010W, strain ubp6, stronger effect = lower value",0.84 (active)
same,normalized growth,"locus YGL078C, strain dbp3, stronger effect = lower value",0.956 (inactive)
same,normalized growth,"locus YGL086W, strain mad1, stronger effect = lower value",0.782 (active)
same,normalized growth,"locus YGL167C, strain pmr1, stronger effect = lower value",0.935 (inactive)
same,normalized growth,"locus YGL173C, strain kem1, stronger effect = lower value",0.766 (active)
same,normalized growth,"locus YGL227W, strain vid30, stronger effect = lower value",0.984 (inactive)
same,normalized growth,"locus YGL240W, strain doc1, stronger effect = lower value",0.978 (inactive)
same,normalized growth,"locus YGL248W, strain PDE1, stronger effect = lower value",0.792 (active)
same,normalized growth,"locus YGL253W, strain hxk2, stronger effect = lower value",0.901 (active)
same,normalized growth,"locus YGR135W, strain pre9, stronger effect = lower value",0.777 (active)
same,normalized growth,"locus YGR252W, strain gcn5, stronger effect = lower value",0.77 (inactive)
same,normalized growth,"locus YHR013C, strain ard1, stronger effect = lower value",0.81 (active)
same,normalized growth,"locus YHR027C, strain rpn1, stronger effect = lower value",0.83 (active)
same,normalized growth,"locus YHR030C, strain SLT2, stronger effect = lower value",0.978 (inactive)
same,normalized growth,"locus YHR079C, strain IRE1 (second series), stronger effect = lower value",0.859 (active)
same,normalized growth,"locus YHR079C, strain IRE1, stronger effect = lower value",1.02 (inactive)
same,normalized growth,"locus YHR094C, strain hxt1, stronger effect = lower value",0.965 (inactive)
same,normalized growth,"locus YHR129C, strain ARP1, stronger effect = lower value",0.761 (active)
same,normalized growth,"locus YHR142W, strain chs7, stronger effect = lower value",0.776 (active)
same,normalized growth,"locus YHR200W, strain rpn10, stronger effect = lower value",0.859 (active)
same,normalized growth,"locus YIL066C, strain RNR3, stronger effect = lower value",0.8 (active)
same,normalized growth,"locus YIL073C, strain SPO22, stronger effect = lower value",0.654 (active)
same,normalized growth,"locus YIL125W, strain kgd1, stronger effect = lower value",0.951 (inactive)
same,normalized growth,"locus YIR030C, strain dcg1, stronger effect = lower value",0.958 (inactive)
same,normalized growth,"locus YJL092W, strain hpr5, stronger effect = lower value",0.97 (inactive)
same,normalized growth,"locus YJL095W, strain BCK1 (second series), stronger effect = lower value",0.867 (active)
same,normalized growth,"locus YJL095W, strain BCK1, stronger effect = lower value",0.603 (active) and 0.961 (inactive)
same,normalized growth,"locus YJL115W, strain asf1, stronger effect = lower value",0.971 (inactive)
same,normalized growth,"locus YJL129C, strain trk1, stronger effect = lower value",0.936 (inactive)
same,normalized growth,"locus YJL134W, strain LCB3, stronger effect = lower value",0.932 (inactive)
same,normalized growth,"locus YJL154C, strain vps35, stronger effect = lower value",0.959 (inactive)
same,normalized growth,"locus YJL164C, strain tpk1, stronger effect = lower value",0.811 (active)
same,normalized growth,"locus YJL166W, strain qcr8, stronger effect = lower value",0.872 (active)
same,normalized growth,"locus YJL168C, strain set2, stronger effect = lower value",0.964 (inactive)
same,normalized growth,"locus YJL187C, strain SWE1 (second series), stronger effect = lower value",0.42 (active)
same,normalized growth,"locus YJL187C, strain SWE1, stronger effect = lower value",0.895 (active)
same,normalized growth,"locus YJR066W, strain TOR1, stronger effect = lower value",0.981 (inactive)

# From PubChem BioAssay AID1159580 (chemical genetic matrix, 2015)
